Measured values: ChEMBL document CHEMBL1961873, “Compounds: GSK PKIS; Assays: Nanosyn kinase panel” (2012)

Key:
[1] = target: Fibroblast growth factor receptor 4 (Homo sapiens) (UniProt P22455); details: at 1 µM;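 also: reported figure is the averaged percent inhibition of FGFR4, from the GSK PKIS kinase screening panel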
[2] = target: Tyrosine-protein kinase Fgr (Homo sapiens) (UniProt P09769); details: at 0.1 µM
[3] = target: Tyrosine-protein kinase Fgr (Homo sapiens) (UniProt P09769); details: at 1 µM
[4] = target: Vascular endothelial growth factor receptor 1 (Homo sapiens) (UniProt P17948); details: at 0.1 µM
[5] = target: Vascular endothelial growth factor receptor 1 (Homo sapiens) (UniProt P17948); details: at 1 µM
[6] = target: Receptor-type tyrosine-protein kinase FLT3 (Homo sapiens) (UniProt P36888); details: at 0.1 µM
[7] = target: Receptor-type tyrosine-protein kinase FLT3 (Homo sapiens) (UniProt P36888); details: at 1 µM
[8] = test system: T1, Receptor-type tyrosine-protein kinase FLT3 (Homo sapiens), P36888 [D835Y]; details: at 0.1 µM
T1 sequence (whole entry): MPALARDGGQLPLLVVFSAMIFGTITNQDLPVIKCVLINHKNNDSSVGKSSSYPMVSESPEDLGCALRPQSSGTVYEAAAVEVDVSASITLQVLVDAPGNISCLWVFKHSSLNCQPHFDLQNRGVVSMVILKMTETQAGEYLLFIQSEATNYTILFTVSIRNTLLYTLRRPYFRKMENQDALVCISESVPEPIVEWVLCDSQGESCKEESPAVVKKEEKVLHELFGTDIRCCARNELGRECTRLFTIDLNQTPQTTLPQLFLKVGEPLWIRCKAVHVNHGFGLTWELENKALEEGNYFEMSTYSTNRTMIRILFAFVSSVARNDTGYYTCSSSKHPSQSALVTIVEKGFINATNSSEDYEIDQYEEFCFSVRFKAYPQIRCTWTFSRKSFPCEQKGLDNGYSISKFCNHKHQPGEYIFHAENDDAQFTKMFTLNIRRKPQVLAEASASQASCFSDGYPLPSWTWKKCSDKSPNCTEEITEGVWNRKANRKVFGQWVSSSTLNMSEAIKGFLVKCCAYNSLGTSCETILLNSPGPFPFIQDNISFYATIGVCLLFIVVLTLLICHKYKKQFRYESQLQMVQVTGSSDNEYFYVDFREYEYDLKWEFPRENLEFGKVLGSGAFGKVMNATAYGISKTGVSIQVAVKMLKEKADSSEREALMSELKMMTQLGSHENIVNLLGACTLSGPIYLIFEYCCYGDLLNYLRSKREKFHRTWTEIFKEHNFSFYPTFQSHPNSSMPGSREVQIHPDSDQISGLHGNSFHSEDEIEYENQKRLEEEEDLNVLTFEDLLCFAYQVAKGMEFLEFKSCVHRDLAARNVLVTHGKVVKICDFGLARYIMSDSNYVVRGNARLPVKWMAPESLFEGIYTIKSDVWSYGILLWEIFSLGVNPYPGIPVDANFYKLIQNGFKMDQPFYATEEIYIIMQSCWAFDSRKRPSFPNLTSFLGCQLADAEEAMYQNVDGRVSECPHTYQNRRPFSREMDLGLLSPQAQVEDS

[9] = target: Non-receptor tyrosine-protein kinase TYK2 (Homo sapiens) (UniProt P29597); details: at 1 µM;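 also: values are mean percent inhibition of TYK2 kinase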
[10] = target: T2, Tyrosine-protein kinase receptor TYRO3 (Homo sapiens) (UniProt Q06418); details: at 0.1 µM;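 also: reported percentages are averaged inhibition values of TYRO3 kinase activity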
T2 sequence (whole entry): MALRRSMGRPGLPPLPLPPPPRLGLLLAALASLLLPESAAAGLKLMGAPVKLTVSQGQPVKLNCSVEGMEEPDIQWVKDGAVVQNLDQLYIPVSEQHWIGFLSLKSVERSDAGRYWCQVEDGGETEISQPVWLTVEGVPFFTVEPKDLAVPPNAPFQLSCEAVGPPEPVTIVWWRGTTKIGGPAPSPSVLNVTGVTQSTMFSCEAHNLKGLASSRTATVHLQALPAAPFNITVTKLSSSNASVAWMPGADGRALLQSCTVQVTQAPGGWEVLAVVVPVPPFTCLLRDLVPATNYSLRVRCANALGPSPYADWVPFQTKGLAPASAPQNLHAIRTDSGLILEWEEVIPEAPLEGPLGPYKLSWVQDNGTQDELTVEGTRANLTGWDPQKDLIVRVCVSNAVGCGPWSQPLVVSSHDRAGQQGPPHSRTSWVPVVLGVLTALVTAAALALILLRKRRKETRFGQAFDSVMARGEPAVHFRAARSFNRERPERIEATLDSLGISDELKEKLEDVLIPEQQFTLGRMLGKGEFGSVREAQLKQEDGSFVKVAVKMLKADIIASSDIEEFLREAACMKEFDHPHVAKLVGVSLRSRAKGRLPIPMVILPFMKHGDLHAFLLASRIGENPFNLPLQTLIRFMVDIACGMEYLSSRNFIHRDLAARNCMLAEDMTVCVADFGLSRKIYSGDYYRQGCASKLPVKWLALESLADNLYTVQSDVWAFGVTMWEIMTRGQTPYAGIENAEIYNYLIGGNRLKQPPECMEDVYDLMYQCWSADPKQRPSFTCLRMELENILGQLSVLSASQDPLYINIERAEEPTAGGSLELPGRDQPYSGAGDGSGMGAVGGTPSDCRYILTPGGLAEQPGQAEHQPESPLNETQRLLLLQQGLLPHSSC

Fibroblast growth factor receptor 4 (Homo sapiens), sequence (P22455 22-802 limits assumed): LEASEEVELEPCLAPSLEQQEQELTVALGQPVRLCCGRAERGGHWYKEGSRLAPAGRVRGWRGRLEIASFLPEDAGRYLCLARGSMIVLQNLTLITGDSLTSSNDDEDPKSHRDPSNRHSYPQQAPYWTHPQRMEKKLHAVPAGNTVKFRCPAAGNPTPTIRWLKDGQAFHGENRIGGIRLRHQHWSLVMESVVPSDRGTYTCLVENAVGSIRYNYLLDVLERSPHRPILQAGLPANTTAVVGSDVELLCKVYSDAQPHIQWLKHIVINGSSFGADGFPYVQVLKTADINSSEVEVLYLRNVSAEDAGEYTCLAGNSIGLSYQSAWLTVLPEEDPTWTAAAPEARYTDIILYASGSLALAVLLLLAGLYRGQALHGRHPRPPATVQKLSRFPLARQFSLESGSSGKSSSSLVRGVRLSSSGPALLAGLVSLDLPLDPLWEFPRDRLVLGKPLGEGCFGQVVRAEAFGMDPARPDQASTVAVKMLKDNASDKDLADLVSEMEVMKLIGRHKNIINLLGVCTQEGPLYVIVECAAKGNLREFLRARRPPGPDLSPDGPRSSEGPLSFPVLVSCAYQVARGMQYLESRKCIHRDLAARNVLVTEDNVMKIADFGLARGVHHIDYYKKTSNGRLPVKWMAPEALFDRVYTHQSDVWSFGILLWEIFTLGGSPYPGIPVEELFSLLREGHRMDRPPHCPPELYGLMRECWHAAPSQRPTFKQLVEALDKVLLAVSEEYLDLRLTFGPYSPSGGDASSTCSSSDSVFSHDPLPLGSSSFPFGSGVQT
Non-receptor tyrosine-protein kinase TYK2 (Homo sapiens), sequence (P29597 whole entry): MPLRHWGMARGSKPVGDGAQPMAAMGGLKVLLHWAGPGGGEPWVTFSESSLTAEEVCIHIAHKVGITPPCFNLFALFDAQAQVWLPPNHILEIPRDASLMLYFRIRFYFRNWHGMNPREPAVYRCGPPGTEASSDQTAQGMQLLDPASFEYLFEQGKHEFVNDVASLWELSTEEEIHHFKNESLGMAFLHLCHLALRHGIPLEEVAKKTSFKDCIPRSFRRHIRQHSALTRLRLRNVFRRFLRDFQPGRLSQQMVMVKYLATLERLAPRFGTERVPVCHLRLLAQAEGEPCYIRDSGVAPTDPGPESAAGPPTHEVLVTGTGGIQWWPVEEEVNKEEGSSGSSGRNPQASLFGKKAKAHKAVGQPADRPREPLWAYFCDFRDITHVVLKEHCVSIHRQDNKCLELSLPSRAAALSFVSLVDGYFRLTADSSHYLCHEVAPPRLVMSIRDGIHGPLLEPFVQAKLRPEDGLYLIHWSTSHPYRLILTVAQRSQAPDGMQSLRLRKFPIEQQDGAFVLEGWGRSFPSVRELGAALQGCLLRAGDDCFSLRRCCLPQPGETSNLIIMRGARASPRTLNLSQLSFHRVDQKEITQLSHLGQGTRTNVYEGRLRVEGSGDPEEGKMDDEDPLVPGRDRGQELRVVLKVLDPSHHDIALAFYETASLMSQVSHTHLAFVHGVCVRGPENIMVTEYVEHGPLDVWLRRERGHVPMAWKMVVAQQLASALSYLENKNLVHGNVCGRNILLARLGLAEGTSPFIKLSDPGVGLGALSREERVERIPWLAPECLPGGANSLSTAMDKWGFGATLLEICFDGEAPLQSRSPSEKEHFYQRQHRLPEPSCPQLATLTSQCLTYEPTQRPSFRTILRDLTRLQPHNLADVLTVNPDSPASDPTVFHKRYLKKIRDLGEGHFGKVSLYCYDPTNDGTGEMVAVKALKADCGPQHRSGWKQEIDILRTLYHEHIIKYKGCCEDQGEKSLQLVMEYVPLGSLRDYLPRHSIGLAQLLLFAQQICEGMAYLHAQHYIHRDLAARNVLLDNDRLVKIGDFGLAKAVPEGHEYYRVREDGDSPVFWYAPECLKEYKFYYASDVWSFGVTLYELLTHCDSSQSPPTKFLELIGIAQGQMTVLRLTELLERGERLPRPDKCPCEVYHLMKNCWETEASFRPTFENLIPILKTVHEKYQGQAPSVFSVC
Tyrosine-protein kinase Fgr (Homo sapiens), sequence (P09769 2-529 limits assumed): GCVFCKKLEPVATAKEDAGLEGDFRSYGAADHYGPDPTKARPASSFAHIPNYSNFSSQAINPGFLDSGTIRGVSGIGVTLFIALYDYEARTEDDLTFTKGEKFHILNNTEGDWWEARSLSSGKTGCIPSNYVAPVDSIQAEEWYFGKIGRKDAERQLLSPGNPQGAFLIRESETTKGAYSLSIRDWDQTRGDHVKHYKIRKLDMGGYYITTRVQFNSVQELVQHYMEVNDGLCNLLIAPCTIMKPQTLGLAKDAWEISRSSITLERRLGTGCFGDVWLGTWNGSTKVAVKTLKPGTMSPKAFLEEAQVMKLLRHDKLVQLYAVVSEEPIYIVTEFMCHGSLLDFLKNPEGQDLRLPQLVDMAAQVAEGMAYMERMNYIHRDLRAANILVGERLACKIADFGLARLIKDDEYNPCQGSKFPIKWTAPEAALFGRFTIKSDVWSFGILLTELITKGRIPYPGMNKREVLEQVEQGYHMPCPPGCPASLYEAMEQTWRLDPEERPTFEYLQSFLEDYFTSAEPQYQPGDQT
Vascular endothelial growth factor receptor 1 (Homo sapiens), sequence (P17948 whole entry): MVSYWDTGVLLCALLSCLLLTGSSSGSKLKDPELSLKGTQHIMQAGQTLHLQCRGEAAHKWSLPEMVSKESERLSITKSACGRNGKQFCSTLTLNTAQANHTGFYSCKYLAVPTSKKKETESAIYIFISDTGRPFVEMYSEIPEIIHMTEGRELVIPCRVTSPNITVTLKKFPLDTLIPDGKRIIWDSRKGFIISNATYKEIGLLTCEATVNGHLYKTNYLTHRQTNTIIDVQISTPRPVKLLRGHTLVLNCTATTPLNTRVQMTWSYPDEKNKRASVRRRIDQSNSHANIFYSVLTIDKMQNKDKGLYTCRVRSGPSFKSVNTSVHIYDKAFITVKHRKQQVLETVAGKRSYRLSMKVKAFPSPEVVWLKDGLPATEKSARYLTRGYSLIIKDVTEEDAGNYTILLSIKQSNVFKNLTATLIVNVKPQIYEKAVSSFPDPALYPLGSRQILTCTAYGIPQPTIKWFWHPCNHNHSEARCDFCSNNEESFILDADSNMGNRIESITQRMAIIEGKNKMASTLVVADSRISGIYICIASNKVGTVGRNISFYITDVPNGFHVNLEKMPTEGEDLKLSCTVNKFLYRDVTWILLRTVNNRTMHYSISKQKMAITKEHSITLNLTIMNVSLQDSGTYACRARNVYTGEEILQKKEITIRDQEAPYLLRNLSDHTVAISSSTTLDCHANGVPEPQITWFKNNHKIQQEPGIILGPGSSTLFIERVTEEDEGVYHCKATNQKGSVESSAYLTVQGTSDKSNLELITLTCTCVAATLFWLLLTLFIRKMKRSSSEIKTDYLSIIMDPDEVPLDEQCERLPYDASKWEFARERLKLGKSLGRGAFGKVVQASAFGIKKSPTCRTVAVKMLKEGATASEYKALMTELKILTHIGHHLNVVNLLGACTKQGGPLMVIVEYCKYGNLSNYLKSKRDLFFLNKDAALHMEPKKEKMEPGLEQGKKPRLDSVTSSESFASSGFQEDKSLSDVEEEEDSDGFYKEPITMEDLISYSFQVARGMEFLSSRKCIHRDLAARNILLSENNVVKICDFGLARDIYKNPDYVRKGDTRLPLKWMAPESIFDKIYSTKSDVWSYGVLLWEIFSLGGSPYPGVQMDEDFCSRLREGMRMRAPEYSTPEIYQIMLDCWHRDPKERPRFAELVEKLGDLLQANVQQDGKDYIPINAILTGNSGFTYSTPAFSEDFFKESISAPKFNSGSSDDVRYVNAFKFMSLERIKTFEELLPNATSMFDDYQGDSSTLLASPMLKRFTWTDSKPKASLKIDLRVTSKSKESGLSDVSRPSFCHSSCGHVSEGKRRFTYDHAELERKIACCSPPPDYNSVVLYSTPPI

| Structure (SMILES) | inhibition [1] [%] | inhibition [2] [%] | inhibition [3] [%] | inhibition [4] [%] | inhibition [5] [%] | inhibition [6] [%] | inhibition [7] [%] | inhibition [8] [%] | inhibition [9] [%] | inhibition [10] [%] |
| --- | --- | --- | --- | --- | --- | --- | --- | --- | --- | --- |
| Cc1ccc(NC(=O)CC2CC2)cc1-c1ccc(C(=O)NCC2CC2)cc1 | 1.67 | 7.45 | 6.65 | -0.36 | 1.74 | 1.93 | 3.21 | -2.84 | -2.78 | 2.48 |
| Cc1cc(O)cc(C)c1/C=C/c1cncc(C(=O)N(C)C)c1 | 2.26 | 2.92 | 9.21 | 2.21 | 3.14 | 2.14 | 2.25 | -0.23 | -2.56 | 3.45 |
| COc1cc(Nc2nccc(-c3cnn4ncccc34)n2)cc(OC)c1 | 0.03 | 6.85 | 36.9 | 10.4 | 30.9 | 59.6 | 90.8 | 27 | 31.8 | 1.77 |
| CCOc1nccc2c1nc(-c1nonc1N)n2CC | 4.2 | 6.66 | 5.06 | 2.14 | 2.02 | 0.14 | 1.3 | -2.2 | 1.21 | 3.25 |
| Cc1nc(-c2ccccc2)n2nc(NCCCN3CCOCC3)ncc12 | 3.35 | 2.33 | 4.11 | 2.94 | -1.07 | 2.39 | 4.33 | -0.33 | 0.82 | 0.92 |
| Nc1ccc(C#Cc2cncnc2Nc2ccc(OCc3cccc(F)c3)c(Cl)c2)cc1 | 1.61 | 3.78 | 4.78 | 0.39 | 1.35 | 0.49 | 2.64 | 1.46 | -2.76 | 2.47 |
| O=C1Nc2ccccc2/C1=C/Nc1ccc2[nH]c(=O)[nH]c2c1 | 11.4 | 11.3 | 26.5 | 11 | 30.1 | 26.6 | 74 | 17.5 | 18.7 | 5.57 |
| O=C1Nc2ccc(-c3cccnc3)cc2C1=Cc1cc(Br)c(O)c(Br)c1 | 3.07 | 1.1 | 7.55 | 2.53 | 2.06 | 1.83 | 7.91 | 11.8 | 6.13 | 3.07 |
| Cc1ccc(O)cc1Nc1ccnc2ccc(S(C)(=O)=O)cc12 | 9.15 | 76.2 | 81.8 | 22.2 | 72.6 | 2.73 | 4.94 | -0.25 | 9.66 | 4.42 |
| CN1CCN(C(=O)c2ccc(NC(=O)Nc3ccc(N(C)c4ccnc(Nc5ccc(CS(C)(=O)=O)cc5)n4)cc3)cc2)CC1 | 3.43 | 5.31 | 26.3 | 21.4 | 43.5 | 64.7 | 83.9 | 0.6 | 21.6 | 2.23 |
| Cc1cc(Cl)cc2c1NC(=O)C2=NNc1ccc(S(N)(=O)=O)cc1 | 2.64 | 4.99 | 2.96 | 0.01 | -0.12 | 2.63 | 1.85 | -2.63 | 0.66 | 1.11 |
| c1ccc(Cc2nc3ccc(Nc4ncnc5ccccc45)cc3[nH]2)cc1 | -0.04 | 5.51 | 18.2 | 0.86 | 4.39 | 0.83 | 3.55 | 4.82 | -0.14 | 1.48 |
| OCc1ccc(-c2nc(-c3ccccn3)c(-c3ccc4c(c3)OCO4)[nH]2)cc1 | 4.36 | 3.43 | 8.26 | 0.94 | 2.09 | 3.25 | 5.93 | 0.22 | -3.23 | 3.25 |
| Nc1nccc(-c2c(-c3ccc(F)cc3)ncn2CCCN2CCOCC2)n1 | -1.03 | 2.89 | 3.22 | 0.15 | -0.18 | -0.59 | 3.31 | -5.08 | -1.83 | 3.82 |
| FC(F)(F)c1ccc(-c2nn3ncccc3c2-c2ccnc(Nc3ccc4c(c3)OCCO4)n2)cc1 | 11.7 | 25.6 | 61.1 | 1.91 | 4.89 | 1.7 | 0.28 | 4.42 | 5.73 | 1.27 |
| CN(c1ccc(NC(=O)Nc2ccc(OC(F)(F)F)cc2)cc1)c1ccnc(Nc2cccc(S(N)(=O)=O)c2)n1 | 2.57 | 13.8 | 57.2 | 44.4 | 96.1 | 28.6 | 87.4 | 2.56 | -2.45 | 3.15 |
| CCn1c(-c2nonc2N)nc2ccc(F)cc21 | 2.77 | 4.5 | 1.73 | 3.79 | 2.76 | 2.66 | 2.44 | -1.29 | -4.18 | 3.03 |
| NS(=O)(=O)c1ccc(NC=C2C(=O)Nc3ccc4ncsc4c32)cc1 | 11.5 | 6.25 | 36.2 | 19.3 | 67.6 | 47.7 | 85.4 | 59.9 | 63.6 | 8.88 |
| CS(=O)(=O)Nc1cccc(-c2ccc3c(NC(=O)C4CC4)n[nH]c3c2)c1 | -2.02 | -0.31 | 4.5 | -2.92 | -1.44 | 0.45 | 0.14 | -1.25 | -0.54 | 2.53 |
| Cc1ccc2c(c1)/C(=N/Nc1ccc(S(N)(=O)=O)cc1)C(=O)N2 | -0.45 | -0.72 | 9.99 | 0.83 | 7.86 | 13.6 | 61.7 | -0.36 | 1.67 | -0.02 |
| N#Cc1c(NC(=O)c2ccccc2F)sc2c1CCCC2 | -0.54 | 1.26 | 1.21 | -1.64 | -1.09 | 0.49 | -1.06 | -2.89 | 0.85 | -1.29 |
| COC(=O)c1cncc(/C=C/c2c(C)cc(O)cc2C)c1 | 0.95 | 5.81 | 20.9 | 0.94 | 0.15 | 2.01 | 3.02 | -1.65 | -3.53 | 3.21 |
| NC(=O)c1sc(-n2cnc3ccccc32)cc1OCc1ccccc1Br | 0.92 | 1.44 | 6.14 | -0.01 | 4.57 | 2.74 | 1 | -6.76 | -4.77 | 1.17 |
| CN(C)C(=O)O[C@H]1CN[C@H](C#Cc2cc3ncnc(Nc4ccc(OCc5cccc(F)c5)c(Cl)c4)c3s2)C1 | 1.39 | 1.56 | 4.75 | 1.8 | 2.23 | -0.55 | 0.66 | 3.22 | -2.89 | 2.23 |
| Cc1ccc(Nc2ccnc(Nc3cccc(C(N)=O)c3)n2)cc1O | 3.08 | 52.6 | 72.8 | 69.9 | 97.8 | 18.8 | 64.5 | 30.1 | 16.9 | 13.1 |
| COc1cccc(-n2ncc3c(N/N=C/c4ccc(S(C)(=O)=O)cc4)ncnc32)c1 | -1.16 | 28.5 | 64 | 5.44 | 18.8 | 8.26 | 27.9 | 18.6 | 1.37 | 10.6 |
| CN(C)c1cc2c(Nc3ccc4c(cnn4Cc4ccccc4)c3)ncnc2cn1 | 7.89 | 9.23 | 33.2 | 1.1 | 1.36 | 1.97 | 1.77 | 0.4 | -5.95 | 0.23 |
| [O-][S+]1CCN(Cc2ccc(-c3ccc4ncnc(Nc5ccc(OCc6ccccc6)c(Cl)c5)c4c3)o2)CC1 | -0.87 | -0.44 | 8.63 | -0.09 | 1.05 | 5.36 | 2.27 | 0.74 | -0.57 | 0.39 |
